According to PubChem BioAssay AID493170 (National Center for Advancing Translational Sciences (NCATS), 2011):
Results filed as inconclusive are left out. The source made the active and inactive calls. Calls follow the shape of the dose curve; as a rule, active = well fitted inhibition curve with a large enough effect; inconclusive = small, poorly fitted or top-dose-only effect, or effect the other way; inactive = flat fitted curve, though single readings scatter.

Biological target: Ubiquitin carboxyl-terminal hydrolase 2 (Homo sapiens) (UniProt O75604)
Assay: Ub-rhodamine 110 based assay for inhibitors Ubiquitin-specific Protease USP2a; also: nearly all actives have a fitted effect of over 50% in size
Conditions: USP2a Ub-rhodamine110 cleavage, fluorescence; series mostly up to 38.3 µM; activity change, negative = inhibition: at the top concentration
How it was run: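 5 nM USP2a preincubated with compounds for 30 min at RT in 20 mM Tris-HCl pH 8.0, 2 mM CaCl2, 2 mM beta-mercaptoethanol, 0.05% CHAPS. Cleavage of 150 nM Ub-rhodamine 110 read kinetically (Ex 485/Em 531) for 7 min.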
% is scaled to controls: 0 for no effect and ±100 for the full control effect; potency is read from the fitted curve at half-maximal effect.

Chain of Ubiquitin carboxyl-terminal hydrolase 2 (Homo sapiens) (O75604 whole entry, looked up): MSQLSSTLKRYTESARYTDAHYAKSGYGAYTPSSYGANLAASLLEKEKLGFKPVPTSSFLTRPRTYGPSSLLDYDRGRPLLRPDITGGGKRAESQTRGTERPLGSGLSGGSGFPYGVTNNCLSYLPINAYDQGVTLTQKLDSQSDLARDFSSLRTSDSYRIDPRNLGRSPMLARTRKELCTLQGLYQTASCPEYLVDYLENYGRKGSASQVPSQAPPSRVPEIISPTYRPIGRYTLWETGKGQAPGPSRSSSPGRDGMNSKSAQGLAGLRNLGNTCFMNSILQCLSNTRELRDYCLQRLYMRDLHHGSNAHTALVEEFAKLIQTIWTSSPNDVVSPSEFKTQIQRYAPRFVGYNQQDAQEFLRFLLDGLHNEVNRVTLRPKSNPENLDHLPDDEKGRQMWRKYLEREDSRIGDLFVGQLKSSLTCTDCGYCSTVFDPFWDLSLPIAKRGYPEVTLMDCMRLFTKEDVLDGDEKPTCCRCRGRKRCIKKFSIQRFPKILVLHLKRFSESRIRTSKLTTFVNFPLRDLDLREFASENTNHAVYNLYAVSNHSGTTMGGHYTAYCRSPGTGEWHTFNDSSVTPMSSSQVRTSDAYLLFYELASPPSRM

SMILES | Potency | activity change, negative = inhibition
O=C(/C=C/c1ccc(Cl)c([N+](=O)[O-])c1)Nc1ccc(N2CCCC2)cc1 | 12.6 µM (active) | 
Cc1ccc(S(=O)(=O)Nc2ccccc2C(=O)Nc2nc(-c3ccc(F)cc3)cs2)cc1 | 7.08 µM (active) | 
O=c1[nH]c(=S)[nH]c2c1C(c1ccc(Br)cc1)c1c([nH]c(=S)[nH]c1=O)O2 | 11.2 µM (active) | 
C=C(CCC(=O)c1ccccc1)C(=O)c1ccccc1 |  | -13.8% (inactive)
C[C@H](CO)N1C[C@H](C)[C@@H](CN(C)S(=O)(=O)c2cccs2)Oc2c(NC(=O)Nc3ccc4c(c3)OCO4)cccc2C1=O |  | -4.09% (inactive)
O=C(NC1CCCCC1)C(c1ccco1)N(C(=O)c1csnn1)c1cccc(F)c1 (centres undefined) |  | 1.96% (inactive)
CCOC(=O)COc1ccccc1/C=N/O |  | -0.957% (inactive)
COc1ccc(OC)c(Nc2ccc(Nc3cc(OC)ccc3OC)nn2)c1 |  | -14.2% (inactive)
CCOC(=O)c1c(C)c(C(=O)O)n(C)c1C |  | -0.886% (inactive)
O=C(NCCN1C(=O)CSC1=O)C1CC(=O)N(c2ccccc2)C1 (centres undefined) |  | -2.6% (inactive)
CCC(C(=O)Nc1nnc(-c2ccco2)s1)c1ccccc1 (centres undefined) |  | -13.1% (inactive)
C=CCn1c(N)c(C(=O)NCc2cccnc2)sc1=S |  | 4.72% (inactive)
CC(=O)c1ccc(NC(=O)CC(NCCC2=CCCCC2)C(=O)O)cc1 (centres undefined) |  | 7.73% (inactive)
Cc1ccccc1NC(=O)CSc1nnc(-c2ccco2)c(-c2ccco2)n1 | 10 µM (active) | 
C=CC[C@H](CC(=O)N[C@H](CO)Cc1ccccc1)C(=O)N[C@@H](COC(=O)[C@@H](CC=C)CC(=O)OC(C)(C)C)Cc1c[nH]c2ccccc12 |  | -19.9% (inactive)
O=C(c1ccco1)N1CCN(C(c2cccs2)c2sc3ncnn3c2O)CC1 (centres undefined) |  | -4.24% (inactive)
CC(C)N(C(=O)c1sc2cc([N+](=O)[O-])ccc2c1Cl)C(C)C |  | 9.71% (inactive)
C=CC[C@H](CC(=O)N[C@H](CO)Cc1ccccc1)C(=O)N[C@H](COC(=O)[C@@H](CC=C)CC(=O)OC(C)(C)C)Cc1c[nH]c2ccccc12 |  | -11.3% (inactive)
O=C(Nc1ccc2nc(-c3ccco3)c(-c3ccco3)nc2c1)N1CCN(c2ccccn2)CC1 | 3.55 µM (active) | 
N#CC(c1ccccc1)c1ccc(C(=O)c2ccc(F)cc2)cc1 (centres undefined) |  | -14.7% (inactive)

SMILES | Potency | activity change, negative = inhibition
COc1ccc(-c2nc(C#N)c(NCC3CCCO3)o2)cc1OC (centres undefined) |  | -6.99% (inactive)
CC(=O)OCC(=O)Nc1ccc(Cl)cc1Cl |  | -6% (inactive)
C=CCn1c(NCc2cc(C)ccc2O)nc2ccccc21 |  | -5.84% (inactive)
CC(C)c1ccc(NC(=O)C(c2ccc3c(c2)OCO3)N2CCCCC2)cc1 (centres undefined) |  | -8.46% (inactive)
Cc1ccc(NC(=O)CSc2nnc(COc3ccc(C#N)cc3)n2-c2ccccc2)cc1C |  | -17% (inactive)
C#CCOCCOCCOCCNc1nc(N2CCN(C(=O)CCCCCCCCCCNC(=O)[C@H]([C@@H](C)CC)n3cc(CCCCCN)nn3)CC2)nc(N2CCN(C(=O)CCCCCCCCCCNC(=O)[C@H](CCCCN)n3cc(CCCC(=O)O)nn3)CC2)n1 |  | -15.2% (inactive)
COc1cc(OC)cc(-c2c(C#Cc3ccsc3)c3cc(-c4ccc(OC)c(F)c4)ccc3n2C)c1 |  | -6.24% (inactive)
COc1ccc(NC(=O)CSc2nc(O)cc(=O)n2-c2ccc(OC)cc2)cc1 | 11.2 µM (active) | 
Cc1cccc(N=C2NC(=O)/C(=C/C=C/c3ccco3)S2)c1 | 10 µM (active) | 
COc1cccc(OC)c1-c1nn2c(-c3cc(-c4ccccc4)n[nH]3)nnc2s1 | 6.31 µM (active) | 
O=C(CCS(=O)(=O)c1ccc(Br)s1)NC1CCCC1 |  | -7.53% (inactive)
COc1ccc(/C=C2/SC(=S)N(c3ccc(S(=O)(=O)Nc4nccs4)cc3)C2=O)cc1 | 3.16 µM (active) | 
COc1ccc(OCC(=O)Nc2ccccc2OC)cc1 |  | 4.57% (inactive)
CC(C)CC(c1nnnn1CC1CCCO1)N1CCN(c2nc3ccccc3s2)CC1 (centres undefined) |  | -9.59% (inactive)
Cc1noc(NS(=O)(=O)c2ccc(N3CC(O)=C(c4ccccc4)C3=N)cc2)c1C |  | -8.71% (inactive)
O=C(COc1ccccc1)NCCSc1ccccc1 |  | 4.88% (inactive)
CC(C)Oc1ccc(C(=O)Nc2ccc(N3CCCC3)cc2)cc1 | 10 µM (active) | 
Cn1c2ccccc2c2nnc(SC3CCOC3=O)nc21 (centres undefined) |  | 1.37% (inactive)
CCOC(=O)N1CCN(C(=O)c2cc3c(ccc4ccccc43)oc2=O)CC1 |  | -9.22% (inactive)
